Compounds with a hit are over-represented: about 2.5% of the library has one in this group of screens.
U2OS ROS induce: ROS inducers in U2OS cancer cells, primary screen, cell-based, H2DCF-DA fluorescence; U2OS ROS induction; ROS induction (% of piperlongumine), % at 10 µM; actives 2% (n = 46,000); in the data active = ROS induction above about 79%, passing the limit was not always enough;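 note: 0% = DMSO vehicle median and 100% = reference compound median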
MITF inhib: inhibitors of MITF, primary screen, MITF inhibitor project, cell-based, luminescence. inhibition, % (concentration not given with the values). AID 2240, 2010. TRPM1 promoter luciferase, 24 h. actives 0.28% (n = 37,000); in the data active = inhibition above about 85%;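 note: human melanocyte line stably carrying TRPM1 promoter luciferase reporter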
YB-1 expression: inhibitors of YB-1 gene expression, primary screen, cell-based, fluorescence | delta delta Cp (YB-1 minus CDIP) (test concentration not listed) | U2OS, qRT-PCR YB-1 vs CDIP delta delta Cp, 16 h; stronger effect = higher value; zero = DMSO, each unit about twofold | actives 0.37% (n = 30,000) | AID 434959, 2010;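 active = delta delta Cp rounded down to an integer at or above 3, about 3 SD of DMSO wells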;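 note: higher means less YB-1 transcript or more CDIP transcript relative to DMSO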
BJeLR viability: BJeLR cell viability loss, primary screen, luminescence, CellTiterGlo ATP. viability loss activity score, % (concentration not given with the values). BJeLR fibroblasts viability, 48 h; HRASV12, hTERT and SV40 LT/ST transformed. actives 0.64% (n = 30,000); in the data active = viability loss activity score above about 50%;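 note: higher score means fewer live cells and less ATP luminescence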
The depositor's hits bear a star; x = no result given.

SMILES	U2OS ROS induce	MITF inhib	YB-1 expression	BJeLR viability
COc1ccc(Cn2nnc3c(=O)[nH]c(C4CCCN(S(=O)(=O)c5ccccc5)C4)nc32)cc1 (stereo not given)	139.1*	x	x	-9.5
COc1ccc([Si](C)(C)[C@H]2[C@H](CCO)O[C@@]3(C(=O)N(Cc4cccc(NC(=O)[C@H](C)O)c4)c4ccccc43)[C@@H]2C)cc1	11.8	x	0.00653	x
COc1ccc([Si](C)(C)[C@H]2[C@H](CCO)O[C@@]3(C(=O)N(Cc4ccc(N5CCOC5=O)cc4)c4ccccc43)[C@@H]2C)cc1	129.7*	x	-0.482	x
CCCCN1C(=O)/C(=C/N(C(C)=O)c2ccccc2)SC1=S	7.9	x	x	-0.5
Cc1c2c(nc3c(C(=O)NC4CCCC(C)C4C)cnn13)CCCC2 (stereo not given)	89.5*	x	x	-7.4
CCOC(=O)C(C)Sc1nc(-c2ccc(OC)cc2)nc2c1c(=O)n(C)c(=O)n2C (stereo not given)	x	x	x	1.9
C[C@@H]1CCCCO[C@@H](CN(C)C(=O)Nc2ccccc2)[C@@H](C)CN([C@H](C)CO)C(=O)c2cc(NC(=O)CCC(F)(F)F)ccc2O1	95.1*	-8.8	-0.405	x
Cc1ccc(-c2cc(=O)c3ccc4ccccc4c3o2)cc1	94.9*	x	x	5.4
C[C@@H]1CCCCO[C@H](CN(C)C(=O)CCC(F)(F)F)[C@@H](C)CN([C@H](C)CO)C(=O)c2cc(N(C)C)ccc2O1	4.1	-2.5	9.88*	x
CC1=CC(C)(C)N(C(=O)Nc2ccc(C)cc2)c2ccccc21	x	x	x	3.3
O=C(NCCN1CCCCCC1)c1cnn2c(C(F)(F)F)cc(-c3ccccc3)nc12	15.3	x	x	5.2
CCOC(=O)C(C)Oc1ccc2c(-c3ccccc3)cc(=O)oc2c1 (stereo not given)	106.5*	-10.8	-0.00698	-11.3
C[C@@H]1CN([C@H](C)CO)C(=O)Cc2cc(NC(=O)CCN3CCOCC3)ccc2O[C@@H]1CN(C)Cc1ccc(Oc2ccccc2)cc1	87.5*	-6.0	-0.0868	x
O=[N+]([O-])c1ccc(N2CCN(S(=O)(=O)c3ccc(F)cc3)CC2)cc1NCc1cccnc1	136.3*	7.9	x	x
CCCC(=O)N1CCc2cc(OC)c(OC)cc2C1COc1ccc(OC)cc1 (stereo not given)	10.2	x	x	2.9
COc1ccc(OC)c(C(O)CNC(=O)CN)c1 (stereo not given)	122.2*	-9.4	-0.422	2.7
CC1=CC(C)(C)N(S(=O)(=O)c2ccc(C)cc2)c2ccccc21	19.9	59.4	-0.277	56.7*
CCCN(CCC)S(=O)(=O)c1ccc(C(=O)Nc2ccc3sc(SC)nc3c2)cc1	167.9*	x	x	9.1
COc1cccc(/C(O)=C\c2nc3ccc(C(=O)Nc4cccc(C)c4)cc3[nH]c2=O)c1	x	x	x	11.8
COc1ccc(C#Cc2ccc3c(c2)[C@]2(C(=O)N3)[C@H](C(=O)N3CCN(c4ncccn4)CC3)[C@H]3C(=O)O[C@H](c4ccccc4)[C@H](c4ccccc4)N3[C@@H]2c2ccccc2OCCO)cc1	27.6	x	0.293	x
COc1cc(NC(=O)COc2ccccc2[N+](=O)[O-])ccc1NC(=O)c1cccs1	132.1*	-26.9	x	x
Cc1ccc(NC2(c3nnnn3CCOC(=O)Nc3ccc(Cl)cc3)CCCCC2)cc1	56.5	x	x	-1.6
c1ccc(CN2CCOCCN(Cc3ccccc3)CCOCC2)cc1	24.1	-0.6	-0.0485	2.4
CCCN(CCC)S(=O)(=O)c1ccc(C(=O)Nc2cccc(SC)c2)cc1	-2.9	10.8	0.16	-3.4
CCc1ccc(N=Cc2c(O)n(-c3ccccc3)c(=O)c3ccccc23)cc1	-3.7	-16.2	-0.492	-5.9
SMILES	U2OS ROS induce	MITF inhib	YB-1 expression	BJeLR viability
C[C@@H]1CCCCO[C@@H](CN(C)C(=O)Nc2cccc3ccccc23)[C@@H](C)CN([C@H](C)CO)C(=O)c2cc(NC(=O)NC3CCCCC3)ccc2O1	46.5	2.3	0.0909	x
CCNC(=O)c1ccc2c(c1)sc1nc(-c3ccccc3)cn12	22.6	x	x	-1.2
CC(=O)N1Cc2ccccc2C[C@@]2(N=C(c3ccc(OCCCO)cc3)O[C@H]2c2ccccc2)C1=O	78.7*	x	0.0195	x
COc1ccc(/C=C2\SC(N(C)c3ccc(Cl)cc3)=NC2=O)c(OC)c1OC	30.8	x	x	41.8
C[C@@H]1CCCCO[C@H](CN(C)C(=O)Nc2ccccc2)[C@@H](C)CN([C@H](C)CO)C(=O)c2cc(NC(=O)c3ccccc3)ccc2O1	13.8	-8.4	4.38*	x
C/C1=C/CC/C(CO)=C\[C@H]2OC(=O)C(CN3CCCC3C(=O)O)[C@@H]2[C@@H](OC(=O)C(C)CO)C1 (stereo not given in full)	132.1*	x	1.76	x
COc1ccc(NC(=O)C(NS(=O)(=O)c2ccc3c(c2)oc(=O)n3C)C(C)C)c(OC)c1 (stereo not given)	x	x	x	-1.3
CC1=Nc2ccccc2/C1=C\c1sc(=O)n(-c2ccccc2)c1O	x	x	x	-1.3
CC(=O)N1Cc2ccccc2C[C@]2(N=C(c3ccc(OCCCO)cc3)O[C@@H]2c2ccccc2)C1=O	33.8	x	0.173	x
COC(=O)CCCCCCC(=O)N/N=C/c1cc(OC)c(OC)cc1[N+](=O)[O-]	118.5*	x	-0.278	x
CCc1ccccc1NC(=O)C(C)n1nc([N+](=O)[O-])c(Br)c1C (stereo not given)	111.4*	2.6	x	x
Cc1ccc(Nc2cc(C(=O)N3CC(C)CC(C)C3)c3ccccc3n2)cc1C (stereo not given)	38.3	x	x	16.9
COC(=O)C1=C2C(=O)c3c(O)cc(CO)cc3OC2C(O)C=C1 (stereo not given)	146.1*	19.0	-0.14	-5.1
COCCOC(=O)N1C(=O)[C@@]2(c3cc(C#CC4(O)CCCCCC4)ccc31)[C@H](C(=O)N1CCN(c3ncccn3)CC1)[C@H]1C(=O)O[C@H](c3ccccc3)[C@H](c3ccccc3)N1[C@@H]2c1ccccc1OCCO	83.7*	x	0.0361	x
N#Cc1c(N2CCN(C(=S)NCc3ccccc3)CC2)nc(-c2ccccc2)c2c1CCCC2	139.9*	x	x	-6.6
CC1CCCC(NC(=O)c2ccc3c(SCC(=O)O)c4c(nc3c2)CCC4)C1C (stereo not given)	-9.4	x	x	-7.7
COCCOC(=O)N1C(=O)[C@@]2(c3cc(C#CCC(C(=O)OC)C(=O)OC)ccc31)[C@H](C(=O)N1CCN(c3ncccn3)CC1)[C@H]1C(=O)O[C@H](c3ccccc3)[C@H](c3ccccc3)N1[C@@H]2c1ccc(O)cc1	50.1	x	-0.0523	x
Fc1ccc(-n2cc(-c3ccccc3)c3c(NCc4ccccc4)ncnc32)cc1	x	x	x	13.3
CCOC(CCn1c(=S)[nH]c2cc(C(=O)OC)ccc2c1=O)OCC	-2.4	x	x	-2.6
CCCC(NS(=O)(=O)c1ccc(C)cc1)C(=O)O (stereo not given)	x	-12.5	x	x
COc1ccc([N+](=O)[O-])cc1NC(=O)C1(c2ccc(OC)c(OC)c2)CCOCC1	x	-1.9	x	x

High-throughput results as filed in PubChem.
